High-throughput results deposited in PubChem BioAssay by National Center for Advancing Translational Sciences (NCATS).
The list is not random: actives were taken first. Their share in the collection is about 3%.
KAT2A inh = qHTS Assay for Inhibitors of GCN5L2; Histone acetyltransferase KAT2A (Homo sapiens), Q92830; GCN5L2 HAT assay, ThioGlo1 CoA-SH fluorescence; Potency, µM (doses to about 58.9 µM), for the others: at the highest dose activity change, negative = inhibition, hits mostly inhibitors; 390,000 compounds, 0.21% hits; AID 504327, 2011
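ThioGlo1-coupled HAT assay: 20nM GCN5L2, 70uM acetyl-CoA, 75uM H3(1-25) peptide, pH 7.5. Fluorescence read at 340/540nm at start and after 20 min at room temperature.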
PLK1 PBD block = qHTS for Inhibitors of PLK1-PDB (polo-like kinase 1 - polo-box domain): Primary Screen | Plk1 PBD binding of FITC phosphopeptide, fluorescence polarization | Potency, µM, without a hit: max response, negative = inhibition, actives largely listed as inhibitors | 360,000 compounds, 2.8% hits; further: series mostly up to about 57 µM; nearly all actives have a fitted effect of over 65% in size
VDR inhibitor = Inhibitors of the vitamin D receptor (VDR): qHTS | Vitamin D3 receptor (Homo sapiens), P11473 | VDR-SRC2-3 peptide fluorescence polarization, 2 h | Potency, µM, without a hit: max response, negative = inhibition, hits mostly inhibitors | 400,000 compounds, 0.93% hits
Target sequence (P11473 whole entry, looked up): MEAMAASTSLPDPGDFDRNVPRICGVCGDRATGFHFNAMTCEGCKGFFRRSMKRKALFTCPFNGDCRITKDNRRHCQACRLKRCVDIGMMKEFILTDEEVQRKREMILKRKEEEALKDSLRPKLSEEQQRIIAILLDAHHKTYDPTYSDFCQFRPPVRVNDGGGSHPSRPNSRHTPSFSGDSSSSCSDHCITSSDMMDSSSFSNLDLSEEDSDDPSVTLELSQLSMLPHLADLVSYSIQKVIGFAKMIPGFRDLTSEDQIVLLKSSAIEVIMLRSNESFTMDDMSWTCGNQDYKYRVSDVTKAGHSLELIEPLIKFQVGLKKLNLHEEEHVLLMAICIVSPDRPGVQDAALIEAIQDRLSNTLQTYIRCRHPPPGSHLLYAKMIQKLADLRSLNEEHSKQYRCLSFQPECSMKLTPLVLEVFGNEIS
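VDR–SRC2-3 interaction, FP format. Cmpds 23 nl via pintool, brief spin, 2 h ambient incubation.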
ALOX12 inh = Primary qHTS assay for inhibitors of human arachidonate 12S-lipoxygenase (ALOX12): Round 2. purified 12hLO, xylenol orange hydroperoxide absorbance. Potency, µM (top dose mostly 108 µM), for inactives: top-dose activity change, negative = inhibition, actives largely listed as inhibitors. 580,000 compounds, 1.1% hits
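Purified human 12hLO at 150 nM in 25 mM Hepes, 0.01% Triton X-100, pH 7.0, preincubated 15 min at room temperature with compound. Reaction started with 40 uM arachidonic acid, 30 min at room temperature. Hydroperoxide measured by Fe-xylenol orange, 573/405 nm absorbance ratio.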
Active calls of the source: *; ? = inconclusive; · = not tested or not shown; [ ] = dose if it differs, or a comment. The call rests on the fitted dose curve; in most records, active means well fitted curve in the direction sought with a large enough effect; inconclusive means small, poorly fitted or top-dose-only effect, or another doubt; inactive means no such curve, though single readings can be large; an effect the other way counts as inactive or inconclusive. On the % scale 0 is the no-effect control and ±100 the full control effect; potency means the concentration at half of the fitted maximal effect.

SMILES	KAT2A inh	PLK1 PBD block	VDR inhibitor	ALOX12 inh
CCc1c(C)[nH]c2ccc(OC)cc2c1=S	0%	13µM*	2%	?
Cc1cc(Cl)c2oc(C(=O)N(C)CCCCN3CCOCC3)c(C)c2c1	-2%	-19%	-2%	1%
CC(C)CC(=O)NCCNC(=O)c1cc2ccccc2n1C	·	·	·	14%
c1ccc(CNc2nc(NCc3ccco3)nc(N3CCOCC3)n2)cc1	-8%	30µM*	-7%	0%
Cc1ccnc(SCc2ccc(C(=O)O)cc2)n1	-7%	12µM*	-22%	-10%
COCC(=O)N1CCCN(CCc2ccccc2)c2ccccc21	·	·	·	16%
COc1cccc(C(=O)NC(=S)Nc2ccccc2N2CCCCC2)c1	-2%	0%	24%	40µM*
Cc1ccc(C(=O)Nc2ncc3c(Cl)cccc3n2)cc1	-4%	21µM*	-22%	-13%
O=C(CCc1c[nH]c2ccccc12)N1CCN(c2ccc(O)cc2)CC1	-6%	27µM*	-7%	?
COc1cc(C2=NOC(C(=O)Nc3ccc(OC(F)(F)F)cc3)C2)cc(OC)c1OC (stereo unspecified)	·	·	·	-1%
COc1ccc(NC(=O)c2c(NCc3cccs3)sc3c2CCCC3)cc1	-3%	·	-5%	?
OC(c1ncc(-c2ccccc2)o1)C(F)(F)F (stereo unspecified)	·	·	·	-25%
S=C(NCCCN1CCOCC1)NN=C1c2ccccc2-c2ccccc21	·	-20%	·	45µM*
COc1ccc(-c2csc(-c3ccc(O)cc3)n2)cc1	-12%	21µM*	?	-17%
CCCCn1c(SCc2ccc(Cl)cc2)nc2c1c(=O)[nH]c(=O)n2C	-8%	21µM*	89µM*	?
COc1ccc(/C=C(/C#N)C(=O)Nc2cccc(C)c2C)cc1C(=O)O	-25%	0%	0%	43%
Cc1nc2sc3c(c2c2nc(C(=O)NCCN(C)C)nn12)CCC3	·	·	·	6%
Cc1cccc(NC(=S)NC2CCCCC2)n1	-4%	-15%	-26%	40µM*
O=C(Cc1n[nH]c(=O)c2ccccc12)NCCN1CCCCCC1=O	·	·	·	12%
O=C(CSc1nc(-c2ccc(F)cc2)cc(C(F)(F)F)n1)NCc1ccco1	-1%	3µM*	-28%	-3%
Cc1cc(CSc2ncccc2C(=O)Nc2ccnn2Cc2ccccc2)no1	·	·	·	-3%
Cc1c(Cl)c([N+](=O)[O-])nn1CCCC(=O)Nc1sc2c(c1C#N)CCC2	-1%	30µM*	?	?
Cc1cccc(NC(=O)NCC2CCN(CCc3ccc(F)cc3)CC2)c1C	·	·	·	35µM*
Cc1cc(C)cc(C(=O)NC(C)c2ccc(CC(C)C)cc2)c1 (stereo unspecified)	·	·	·	-8%
CCOC(=O)C(=CNNc1ccccc1)C(=O)OCC	-2%	?	50µM*	?
SMILES	KAT2A inh	PLK1 PBD block	VDR inhibitor	ALOX12 inh
Cc1cc(CNC(=O)c2ccncc2)c2ccccc2n1	·	·	·	-36%
CC(C)(C)C(=O)Nc1nc2c(s1)COc1ccccc1-2	0%	-18%	?	0%
Oc1ccc2ccccc2c1CN(Cc1ccccc1)Cc1ccccc1	·	·	·	3.2µM*
CC(Oc1ccc(C(C)C)cc1)C(N)=O (stereo unspecified)	·	·	·	-39%
Cc1cc(C(=O)NNC(=S)NC(=O)c2ccccc2)cs1	·	·	·	28µM*
COCCCNCc1cc(C)n(-c2cc(S(=O)(=O)N3CCOCC3)ccc2N2CCCC2)c1C	·	-14%	-25%	209%
COc1ccc(CCC(=O)Oc2ccc3c(c2)OCO3)cc1	·	·	·	8%
COc1ccc2nc(C)cc(Sc3nc4ccccc4s3)c2c1	-19%	24µM*	?	-8%
Cc1ccc2nc(N3C(=O)C(O)=C(C(=O)c4ccco4)C3c3cccs3)sc2c1 (stereo unspecified)	?	27µM*	?	18µM*
CCc1cc(C(=O)Nc2ccc(OC)nc2)sc1C	-15%	?	4%	?
COCc1nc(-c2ccc(OC3CN(Cc4ccsc4)C3)cc2)no1	·	·	·	6%
CC1Oc2ccc(-c3csc(NC(=O)c4cccs4)n3)cc2NC1=O (stereo unspecified)	·	·	·	12%
Cc1ccc(CNC(=O)CCc2ncc(-c3ccc(F)cc3)o2)cc1	·	·	·	6%
c1ccc(SCc2nc3ccccc3s2)nc1	3%	19µM*	-24%	0%
Cc1nn(C)cc1C(=O)N1C[C@@H](CO)[C@H](c2ccncc2)C1	·	·	·	50µM*
Cc1cc(C(=O)CSc2ncnc3ccccc23)c(C)n1CC(F)(F)F	·	·	·	-28%
O=C(Nc1ccccn1)C1=C(c2ccccc2)S(=O)(=O)CCO1	·	·	·	-11%
Fc1ccccc1Nc1nc(Cl)nc(Cl)n1	-3%	19µM*	71µM*	0%
CC(=O)c1nnn(-c2ccc([N+](=O)[O-])cc2C)c1C	-7%	24µM*	-8%	-6%
CN(C)CCCNC(=O)c1nc(-c2cccc3[nH]ccc23)no1	·	·	·	12%
CC(Oc1c(Cl)cccc1Cl)C(=O)NN (stereo unspecified)	·	·	·	19%
O=C(NCc1ccco1)c1sc(=S)n2c1[nH]c(=O)c1ccccc12	-17%	27µM*	?	16µM*
NC(=S)N/N=C/C1=C(c2ccccc2)C2C=CC1C2 (stereo unspecified)	·	·	·	8.9µM*
CN(C)CCCNC(=O)c1nc(-c2ccc3[nH]ccc3c2)no1	·	·	·	-21%
O=C(Nc1ccccc1OC(F)F)c1ccc(S(=O)(=O)N2CCCC2)cc1	-1%	1%	10%	6%
SMILES	KAT2A inh	PLK1 PBD block	VDR inhibitor	ALOX12 inh
CN(/C=C/C(=O)/C=C/N(C)c1ccccc1)c1ccccc1	·	·	·	16µM*
CC1(CNc2ccccc2)COc2ccc(C(=O)N3CC[S+](=O)([O-])CC3)cc2N1 (stereo unspecified)	·	·	·	21%[176 µM]
Cc1cccc(NC(=O)NC(C)CCc2ccccc2)c1 (stereo unspecified)	-17%	3%	7%	1%
Cc1ccc(/C=N\NC(=O)CCc2n[nH]c(=O)[nH]c2=O)o1	3%	17µM*	?	7%
CC(C)=CCN1CCN(Cc2ccc(C#N)cc2)CC1	·	·	·	-1%
CCC(Sc1ccccn1)C(=O)Nc1cccc([N+](=O)[O-])c1 (stereo unspecified)	-11%	21µM*	5%	-3%
Nc1nccnc1C(=O)NCCOc1ccccc1	·	·	·	2%
CCOC(=O)c1nn(-c2ccccc2)c(=O)c2c(N)scc12	-21%	2.7µM*	24%	35µM*
COc1ccc(CCNC(=O)CSc2ccc(NC(C)=O)cc2)cc1OC	-5%	13µM*	-4%	-9%
Cc1cc2c(cc1C)CSC(c1cc(Cl)ccc1O)SC2	·	·	·	13µM*
